The text below walks through data of PubChem BioAssay.

A short description of test [1]: reducers of endogenous Her2 protein level, primary screen, SKBR3 breast tumor cells, AlphaScreen, ATP viability (AID 461).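 For Her2 level: lower value means less Her2 protein in the cells.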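 For viability: percent of carrier control wells set as 100% viability.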 The settings on record: 18-24 h, measured here: SKBR3 viability, ATP luminescence, at 10 µM. In general terms: In Alpha technology, singlet oxygen from a donor bead excites a nearby acceptor bead.
Test [2] deals with Receptor tyrosine-protein kinase erbB-2 (Homo sapiens) (UniProt P04626). Described as above. The conditions noted are these: 18-24 h, at 10 µM, stronger effect = lower value.
Test [3] in a line: SK-BR-3 cell growth inhibitors, pilot screen, 24 h, human (AID 572;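 active = viability at or below 10% of carrier control in both of two separate runs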;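 note: compound exposure lasted between 18 and 24 h rather than exactly 24 h; 100% = carrier-treated control wells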). The settings on record: SK-BR-3 viability, CellTiter-Glo luminescence, at 10 µM, stronger effect = lower value. A general note: In ATP-based viability assays light output follows the ATP content of the culture.
Test [4] in a line: HUVEC growth inhibition – cell-based, human, primary screen (AID 575;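 active = viability at or below 30% in both replicate assays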;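 note: 100% = median of untreated cell wells with 0.1% DMSO on each plate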). The conditions noted are these: HUVEC proliferation, CellTiter-Glo luminescence, 72 h; at 10 µM; stronger effect = lower value.
Test [5] can be described thus: growth inhibitors of H69AR lung tumor, primary screen, human, duplicate replicates (AID 580;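 active = viability at or under a set limit in both replicates, limit being median viability minus 3 SD, cut at about 48% in these data, passing the limit was not always enough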;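 note: 100% = mean luminescence of untreated wells and 0% = no signal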). The settings on record: H69AR lung tumor cells viability, ATP luminescence, 72 h; at 10 µM; stronger effect = lower value.
Test [6] can be described thus: reversal of MRP1-mediated doxorubicin resistance, pilot screen, H69AR cells, doxorubicin co-treatment (AID 601;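 active = viability loss from added drug above about 55%, and viability with drug at most 40%, in both replicates, limit read from the data, passing the limit was not always enough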). The settings on record: CellTiter-Glo, 72 h, at 10 µM; for differential viability (reversal): stronger effect = higher value.
A short description of test [7]: 384-well plate pilot, post-Golgi transport modulator project, inhibition of yeast transport mutant growth (AID 636; in the data active = inhibition above about 31%). The settings on record: absorbance 615 nm, about 18 h, stronger effect = higher value.
Test [8] in a line: growth suppression of yeast trafficking mutant, preliminary HTS, modulators of trafficking downstream of Golgi apparatus project, 1536-format plate, OD 615 nm (AID 637; in the data active = inhibition above about 30%). The settings on record: yeast transport mutant growth, absorbance 615 nm, 18 h; stronger effect = higher value.
Test [9] can be described thus: OD615 S. cerevisiae growth inhibition, permissive medium, pilot counter-assay, permissive growth control for S. cerevisiae lifespan shortening project (AID 705;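 active = growth inhibition above 25% in both replicates, a cutoff set 3 SD above the mean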). The settings on record: OD615, 24 h, at 10 µM, stronger effect = higher value.
Test [10] in a line: Restrictive medium S. cerevisiae growth inhibition, OD615, pilot screen of yeast lifespan reduction project, restrictive growth control (AID 706;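 active = growth inhibition above a set limit, 3 SD over mean compound inhibition, in both replicates, cut at about 43% in these data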;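 note: modified DeaD lifespan yeast strain shifted to restrictive glucose medium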). The conditions noted are these: OD615, 48 h, at 10 µM, stronger effect = higher value.
Test [11] is described as follows: viability gain of MRP-1-high H69AR cells under doxorubicin, pilot screen, MRP-1 activator project, CellTiter-Glo, duplicate (AID 807;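 active = viability increase at or above a cutoff of the median across tested compounds plus 3 SD, cut at about 8.5% in these data, passing the limit was not always enough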;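 note: compound pretreatment 18-22 h then 72 h combined with doxorubicin; 0% = doxorubicin alone and 100% = vehicle without doxorubicin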). The conditions noted are these: H69AR viability with doxorubicin, CellTiter-Glo luminescence; at 10 µM; stronger effect = higher value.
Test [12] is described as follows: growth suppression of beta-catenin knockout HCT116, pilot screen, human colon tumor cells (AID 823;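 active = cell viability at or below a set limit in both duplicate runs, the limit being the all-compound median minus 4 SD, cut at about 23% in these data, passing the limit was not always enough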;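 note: 0% = wells killed by 20 µM Hyamine and 100% = untreated DMSO cell wells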). The settings on record: CellTiter-Glo, 60 h, at 10 µM, stronger effect = lower value.
The nature of test [13]: growth suppression of PTEN-deleted HCT116, pilot screen, cell-based, HCT116 clonal line, CellTiter-Glo (AID 824;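 active = viability at or below 27.92% in each of two runs, the all-compound median minus 4 SD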;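 note: 0% = 20 µM Hyamine control and 100% = vehicle cell control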). The settings on record: 60 h, at 10 µM, stronger effect = lower value.
A short description of test [14]: inhibitors of the yeast RAM network, pilot screen, dse1pr::URA3 reporter, 5-FOA selection (AID 869;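 active = inhibition over a set limit, the all-compound mean plus 3 SD, in both replicate runs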;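 note: 0% = DMSO wells with no growth and 100% = 10 µM 1-NA-PP1 with full growth; RAM network block rescues cells from 5-FOA so hits raise OD615 growth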). The settings on record: S. cerevisiae dse1pr::URA3 5-FOA growth, OD615, 2 d; at 10 µM; stronger effect = higher value; strain carries analog-sensitive mutant Cbk1 kinase.
Test [15] in a line: RAM signaling pathway blockade in yeast – S. cerevisiae, Pdr1DBD-CYC8 efflux-inhibited sensitized strain, primary screen (AID 1298;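 active = RAM network inhibition above 8.4% in each of two replicates, 3 SD over the compound average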;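 note: 0% = DMSO untreated cells without growth and 100% = 10 µM 1-NA-PP1 full growth; higher means more yeast growth rescued from 5-FOA killing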). The conditions noted are these: S. cerevisiae cbk1-as DSE1-URA3 strain, 5-FOA growth OD615, 2 d; at 50 µM; stronger effect = higher value.
Where [16] appears, read: H69AR cells + 2 uM doxorubicin, measured here: viability with 2 uM doxorubicin, stronger effect = lower value.
[17] abbreviates: H69AR cells, compound alone cytotoxicity.

Results filed as inconclusive are left out. Active and inactive are the calls of the source.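 Rule for the calls, unless noted: active = Her2 level under about 52% in both replicate screens, with viability over 70% of control (limit read from the data); inconclusive = Her2 under the limit in one screen only, or viability under 70%; inactive = Her2 level above the set limit.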

Chain of Receptor tyrosine-protein kinase erbB-2 (Homo sapiens) (P04626 whole entry, looked up): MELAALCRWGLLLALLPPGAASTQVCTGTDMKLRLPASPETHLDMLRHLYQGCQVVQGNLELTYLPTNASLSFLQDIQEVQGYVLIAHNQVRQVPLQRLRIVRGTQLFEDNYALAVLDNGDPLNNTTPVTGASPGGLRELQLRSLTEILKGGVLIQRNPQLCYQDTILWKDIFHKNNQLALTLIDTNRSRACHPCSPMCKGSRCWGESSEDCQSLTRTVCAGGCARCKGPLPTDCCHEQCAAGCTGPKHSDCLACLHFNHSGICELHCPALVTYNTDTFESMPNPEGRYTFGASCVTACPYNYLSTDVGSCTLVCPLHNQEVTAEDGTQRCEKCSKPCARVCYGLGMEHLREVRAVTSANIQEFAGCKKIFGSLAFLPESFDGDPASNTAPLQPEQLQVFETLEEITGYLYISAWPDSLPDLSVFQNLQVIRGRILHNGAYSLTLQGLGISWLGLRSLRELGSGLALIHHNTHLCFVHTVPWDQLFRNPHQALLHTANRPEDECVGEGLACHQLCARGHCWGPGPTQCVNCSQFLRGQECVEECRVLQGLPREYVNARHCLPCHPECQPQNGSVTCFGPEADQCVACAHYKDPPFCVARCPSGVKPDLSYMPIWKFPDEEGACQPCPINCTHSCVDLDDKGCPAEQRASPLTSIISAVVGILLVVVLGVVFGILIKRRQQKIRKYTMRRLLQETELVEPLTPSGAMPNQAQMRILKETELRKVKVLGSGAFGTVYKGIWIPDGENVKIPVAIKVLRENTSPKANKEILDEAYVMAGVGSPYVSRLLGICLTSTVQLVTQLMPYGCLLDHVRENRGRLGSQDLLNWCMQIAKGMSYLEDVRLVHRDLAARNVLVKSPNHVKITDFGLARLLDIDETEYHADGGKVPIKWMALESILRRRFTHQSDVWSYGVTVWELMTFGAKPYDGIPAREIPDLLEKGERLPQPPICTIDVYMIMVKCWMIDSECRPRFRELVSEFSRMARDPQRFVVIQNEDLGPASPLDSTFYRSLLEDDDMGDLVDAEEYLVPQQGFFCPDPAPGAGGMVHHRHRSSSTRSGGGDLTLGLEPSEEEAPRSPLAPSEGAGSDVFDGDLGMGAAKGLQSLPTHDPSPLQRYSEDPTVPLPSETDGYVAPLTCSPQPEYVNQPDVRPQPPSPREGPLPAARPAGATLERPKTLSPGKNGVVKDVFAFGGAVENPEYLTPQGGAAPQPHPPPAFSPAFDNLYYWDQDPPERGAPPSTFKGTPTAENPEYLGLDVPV

On to `CCCn1c(NCc2cc(C)ccc2O)nc2ccccc21`, for which the viability is 94.5% in test [1]; 94.5% (inactive) in test [3]; 69.4% (inactive) in [4]; 77.9% (inactive) in test [5]; 76% in [6] (setting [16]); 77.9% in test [6] (setting [17]). The viability in test [12] is 53.6% (inactive); in [13] it was 60.1% (inactive). For the same compound, the Her2 level in test [2] is 106% (inactive). Also, the differential viability (reversal) in test [6] (H69AR cells + 2 uM doxorubicin) is 1.94% (inactive). The inhibition in [7] is -1.73% (inactive); in [8], 9.68% (inactive); in test [14], -0.08% (inactive). Besides, the growth inhibition in test [9] is -4.45% (inactive); in test [10], -8.17% (inactive). Further, in test [11], the viability increase is -4.6% (inactive). In test [15], the RAM network inhibition was 0.33% (inactive).
As to `Cc1nc2ccc(Br)cn2c1NC(C)(C)C`, the viability in test [1] was 89.5%; in [3] it was 89.5% (inactive); in [4], 101% (inactive); in test [5], 86.8% (inactive); in [6] (setting [16]), 86.3%; in test [6] (setting [17]), 86.8%. Further, the viability in test [12] is 89.2% (inactive). Also, the Her2 level in test [2] was 103% (inactive). Also, the differential viability (reversal) in test [6] (H69AR cells + 2 uM doxorubicin) is 0.425% (inactive). In addition, the results for the inhibition in test [7], in [8] and in [14] were -6.58% (inactive), -10.3% (inactive) and 1.55% (inactive), respectively. The figures for the growth inhibition in test [9] and in test [10] were -13.4% (inactive) and 4.22% (inactive), respectively. Also, the viability increase in test [11] is -2.98% (inactive). The RAM network inhibition in test [15] was 1.46% (inactive).
As to `COc1cccc2c(=O)c3c(cnn3C)n(C)c12`, the viability was 106% in test [1]; 106% (inactive) in test [3]; 84.9% (inactive) in test [4]; 81.9% (inactive) in test [5]; 92.8% in [6] (setting [16]); 81.9% in [6] (setting [17]). For the same compound, the viability in test [12] was 87.1% (inactive). Moreover, the Her2 level in test [2] is 100% (inactive). Further, the differential viability (reversal) in test [6] (H69AR cells + 2 uM doxorubicin) was -10.9% (inactive). Moreover, the figures for the inhibition in [7], in test [8] and in [14] were -1.97% (inactive), 1.27% (inactive) and 1.5% (inactive), respectively. In addition, the growth inhibition was -1.81% (inactive) in test [9] and 48.7% (active) in test [10]. Besides, the viability increase in [11] was -5.44% (inactive). For the same compound, the RAM network inhibition in test [15] is 0.52% (inactive).
Consider `Cc1cc(C)n2nc(S(=O)(=O)N(C)c3ccccc3)nc2n1`, for which the viability is 103% in [1]; 103% (inactive) in test [3]; 88.2% (inactive) in [4]; 94.5% (inactive) in test [5]; 93.9% in test [6] (setting [16]); 94.5% in test [6] (setting [17]). Further, the viability in test [12] was 104% (inactive); in test [13] it was 98.1% (inactive). Further, in [2], the Her2 level was 102% (inactive). For the same compound, in test [6] (H69AR cells + 2 uM doxorubicin), the differential viability (reversal) was 0.67% (inactive). In addition, the inhibition was -5.6% (inactive) in test [7], 4.17% (inactive) in test [8] and 3.53% (inactive) in [14]. The growth inhibition was -16.1% (inactive) in [9] and -13.7% (inactive) in test [10]. Also, the viability increase in test [11] was -1.5% (inactive). For the same compound, the RAM network inhibition in [15] was 1.62% (inactive).
With `COCCNC(=O)CN(C)S(=O)(=O)c1ccc(Br)cc1`, the viability is 113% in test [1]; 113% (inactive) in test [3]; 97.5% (inactive) in test [4]; 104% (inactive) in test [5]; 98.2% in test [6] (setting [16]); 104% in test [6] (setting [17]). In addition, the viability in [12] is 98.7% (inactive); in [13], 98.4% (inactive). In test [2], the Her2 level is 98% (inactive). Further, the differential viability (reversal) in [6] (H69AR cells + 2 uM doxorubicin) is 5.54% (inactive). Also, the inhibition is -6.27% (inactive) in test [7], -3.23% (inactive) in [8] and 0.87% (inactive) in test [14]. Besides, the growth inhibition is -11.6% (inactive) in test [9] and -5.76% (inactive) in test [10]. Moreover, in [11], the viability increase is -2.09% (inactive). Besides, the RAM network inhibition in [15] was 3.01% (inactive).
Regarding `O=C(c1ccco1)N1CCN(C(=O)c2sccc2-c2ccccc2)CC1`, the viability was 93% in test [1]; 93% (inactive) in [3]; 86.2% (inactive) in test [4]; 83% (inactive) in test [5]; 89.8% in test [6] (setting [16]); 83% in test [6] (setting [17]). Moreover, the viability in test [12] was 94.6% (inactive). For the same compound, the Her2 level in test [2] was 104% (inactive). In addition, the differential viability (reversal) in test [6] (H69AR cells + 2 uM doxorubicin) is -6.79% (inactive). In addition, the inhibition in [7] is 2.3% (inactive); in test [8], -4.92% (inactive); in test [14] it was 2.49% (inactive). For the same compound, the growth inhibition in test [9] is -18.7% (inactive); in test [10], -9.14% (inactive). Besides, in test [11], the viability increase is -5.64% (inactive). Further, the RAM network inhibition in test [15] is 4.79% (inactive).
Take `CCOC(=O)Cn1nc(-c2ccc(Cl)cc2)cc1N`: the viability in test [1] was 78%; in [3] it was 78% (inactive); in [4], 91.8% (inactive); in test [5], 101% (inactive); in [6] (setting [16]) it was 83.1%; in test [6] (setting [17]), 101%. In [12], the viability was 102% (inactive). Besides, the Her2 level in test [2] is 116% (inactive). Also, in [6] (H69AR cells + 2 uM doxorubicin), the differential viability (reversal) was 18% (inactive). Moreover, the inhibition in test [7] is -7.95% (inactive); in test [8] it was -0.48% (inactive); in [14] it was 1.88% (inactive). In addition, the figures for the growth inhibition in test [9] and in [10] were -8.98% (inactive) and 2.33% (inactive), respectively. The viability increase in test [11] was 0.37% (inactive). In addition, the RAM network inhibition in test [15] is 5.56% (inactive).
In the case of `CC(C)C(NC(=O)c1ccc(S(=O)(=O)N2CCOCC2)cc1)c1nc2ccccc2[nH]1` (centres undefined), the viability is 104% in test [1]; 104% (inactive) in test [3]; 72.5% (inactive) in test [4]; 82.2% (inactive) in test [5]; 85.2% in test [6] (setting [16]); 82.2% in test [6] (setting [17]). Besides, the viability in test [12] is 100% (inactive). For the same compound, in [2], the Her2 level was 94.5% (inactive). The differential viability (reversal) in test [6] (H69AR cells + 2 uM doxorubicin) was -2.94% (inactive). For the same compound, the inhibition in test [7] is 1.95% (inactive); in [8] it was -2.95% (inactive); in test [14], 2.71% (inactive). For the same compound, the growth inhibition in test [9] was -13.7% (inactive); in test [10] it was -12.6% (inactive). Besides, in test [11], the viability increase is -5.63% (inactive). In addition, the RAM network inhibition in test [15] was 6.44% (inactive).
`Nc1cccc2c1C(=O)N(c1ccccc1)C2=O`: the viability was 95% in [1]; 95% (inactive) in test [3]; 91.4% (inactive) in test [4]; 98.8% (inactive) in [5]; 84.1% in [6] (setting [16]); 98.8% in [6] (setting [17]). In addition, the viability in test [12] is 106% (inactive); in test [13], 95.2% (inactive). In addition, the Her2 level in test [2] was 97% (inactive). For the same compound, the differential viability (reversal) in test [6] (H69AR cells + 2 uM doxorubicin) is 14.7% (inactive). The inhibition is -3.87% (inactive) in [7], -1.48% (inactive) in test [8] and 1.5% (inactive) in test [14]. In addition, the growth inhibition is -10.6% (inactive) in test [9] and -8.73% (inactive) in [10]. In test [11], the viability increase was -2.17% (inactive). For the same compound, the RAM network inhibition in test [15] is 0.47% (inactive).
As to `COc1ccccc1C(=O)NCCc1nc2ccccc2n1C`, the viability in test [1] is 118%; in test [3], 118% (inactive); in test [4] it was 119% (inactive); in [5], 101% (inactive); in [6] (setting [16]) it was 95%; in [6] (setting [17]) it was 101%. For the same compound, the viability in [12] is 105% (inactive). Also, the Her2 level in test [2] was 83% (inactive). Also, the differential viability (reversal) in test [6] (H69AR cells + 2 uM doxorubicin) is 5.79% (inactive). For the same compound, the inhibition in [7] is -6.76% (inactive); in test [8], -3.67% (inactive); in test [14] it was 2.54% (inactive). In addition, the growth inhibition is -20.8% (inactive) in test [9] and 0.505% (inactive) in test [10]. For the same compound, the viability increase in test [11] was 0.02% (inactive). For the same compound, the RAM network inhibition in test [15] is 5.39% (inactive).

Usually viability stands for a read-out of living cells in per cent, often relative to untreated cells. The inhibition is the change of the read-out against control, counted positive when it falls.
